Measured values: PubChem BioAssay AID493222 (Johns Hopkins Ion Channel Center, 2011)
The whole screen tested about 2,400 compounds, of which about 95 (4%) were called active.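 The calls were made as follows: active = mean of duplicate membrane potential ratios lying over 3 SD above or below the buffer control mean, so actives fall on both sides; inactive = the rest.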 These entries were drawn from the full list.

Assay: membrane potential effects in parental HEK293, counter-screen for CHT inhibitor project, cell-based, membrane potential dye (AID 493222);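 also: parental cells lack the transporter so any hit is non-specific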;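 as to membrane potential ratio readout (active if shifted either direction beyond buffer ±3SD; no single direction): ratio is peak minus trough fluorescence over baseline after EC90 choline challenge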
Conditions: choline response, at 10 µM; active = decrease or increase beyond buffer ±3SD

SMILES | membrane potential ratio readout (active if shifted either direction beyond buffer ±3SD; no single direction)
C/C(=N\Nc1nc2ccccc2[nH]1)c1cccs1 | inactive
N#Cc1ccc(C(=O)Nc2cccc3cccnc23)c(F)c1 | inactive
Cc1[nH]c2ccccc2c1C(=O)CN1CCCC(C)C1 (configuration not stated) | inactive
COc1ccc(C(=O)NC(Cc2ccc(OC(=O)c3ccc(OC)cc3)cc2)C(=O)O)cc1 (configuration not stated) | inactive
Cc1ccc(NNC(=O)c2cccs2)cc1Cl | inactive
CCOc1ccccc1Nc1ccc2nonc2c1[N+](=O)[O-] | inactive
O=C(Cn1ncc2c3ccccc3n(Cc3ccccc3)c2c1=O)NCCCN1CCOCC1 | inactive
C/C(=N/NC(=O)c1cc(Cl)ccc1O)C12CC3CC(CC(C3)C1)C2 | inactive
O=C(O)c1ccc(N/N=C/c2cn(-c3ccccc3)nc2-c2cccs2)cc1 | inactive
O=S(=O)(c1cccc(-c2nnc(SC(F)F)n2-c2ccccc2)c1)N1CCCCC1 | inactive
COc1ccc(Cn2c(=O)sc3ccccc32)cc1OC | -8.59 (active)
O=C1/C(=C/c2ccc(F)cc2)SC(=S)N1NS(=O)(=O)c1ccccc1 | inactive
O=C(OCC(=O)c1c[nH]c2ccccc12)c1cccc(O)c1 | inactive
O=S(=O)(Nc1ccc(Cl)cn1)c1cnc(Cl)c(Br)c1 | inactive
COc1ccc(C(CNC(=O)c2cccc(NS(=O)(=O)c3ccc(C)c(F)c3)c2)N2CCCC2)cc1 (configuration not stated) | inactive
CCC(C(=O)N1CCOCC1)n1c(C(=O)OC)cc2occc21 (configuration not stated) | inactive
O=C(Nc1nonc1-c1ccc(Cl)cc1)c1ccco1 | inactive
CC(C)(C)c1ccc(C(=O)CSc2ncn[nH]2)cc1 | inactive
CCC(C)c1ccc(NC(=S)NCc2ccccn2)cc1 (configuration not stated) | inactive

SMILES | membrane potential ratio readout (active if shifted either direction beyond buffer ±3SD; no single direction)
CC(=O)c1ccc(Oc2cc(C)nc(-n3nc(C)cc3C)n2)cc1 | inactive
O=[N+]([O-])c1ccccc1Nc1ccc(O)cc1 | 2.4 (active)
COc1ccc(S(=O)(=O)N2CCN(C(=O)NC3CCCCC3)CC2)cc1 | inactive
O=C(O)CC1=C(Nc2ccccc2)C(=O)N(c2ccccc2)C1c1ccc(Cl)cc1 (configuration not stated) | inactive
COc1ccc(/C=C2/SC(=O)N(CCCCCC(=O)Nc3ccccc3C(=O)O)C2=S)cc1 | inactive
O=C1c2cccc3cccc(c23)C(=O)N1CCCCCc1n[nH]c(=S)o1 | inactive
COc1ccc(N2C(=O)CNC2=S)cc1 | inactive
CC1CN(S(=O)(=O)c2ccc(C(=O)NN3CCN(C)CC3)cc2)CC(C)O1 (configuration not stated) | inactive
Cc1ccccc1-n1c(C)cc(/C=N/NC(=O)c2ccc(CN3CCOCC3)cc2)c1C | inactive
CC1CCN(CCCNC(=O)CN2C(=O)CSc3ccc(S(=O)(=O)N4CCCCC4)cc32)CC1 | inactive
O=C(C1CCN(S(=O)(=O)c2ccc(Br)s2)CC1)N1CCN(c2ccccc2)CC1 | inactive
CCc1ccccc1N1CN(Cc2ccco2)CNC1=S | inactive
O=C(O/N=C(/c1ccccc1)c1ccncc1)c1ccccc1[N+](=O)[O-] | inactive
FC(F)(F)c1cccc(NC(=S)Nc2cccc(Cl)c2)c1 | inactive
COC(=O)C(C(=O)Nc1cccc(Cl)c1C)C1CCCC1 (configuration not stated) | inactive
O=C(NCCc1ccc2c(c1)OCCO2)c1cc2ccccc2o1 | inactive
CCOC(=O)C1(CCOC)CCN(Cc2ccc(C(=O)OC)cc2)CC1 | inactive
O=C(Nc1ccccc1C(=O)NCCCn1ccnc1)c1ccc(Cl)cc1Cl | inactive
CCN(Cc1ccccc1)S(=O)(=O)c1cc(C(=O)O)ccc1OC | inactive

SMILES | membrane potential ratio readout (active if shifted either direction beyond buffer ±3SD; no single direction)
CN(CCC#N)c1ncnc2scc(-c3ccccc3)c12 | inactive
CC(=O)Nc1nc2c(s1)C(=O)NCC(C)(C)C2 | inactive
CCCCOc1ccc(Cl)cc1CSc1nncn1N | inactive
Nc1cc(N2CCCCCC2)c2nonc2c1[N+](=O)[O-] | inactive
CCOc1ccc(/C=C2\SC(=S)N(NC(=O)c3ccncc3)C2=O)cc1OC | inactive
O=C(c1c(F)cccc1Cl)N1CCN(S(=O)(=O)c2ccc3c(c2)OCCCO3)CC1 | inactive
Cc1ccc(C(=O)N/C(=C/C=C/c2ccccc2)C(=O)NCc2ccco2)cc1 | inactive
CCNC(=O)CC1C(=O)N(c2ccc(F)cc2)C(=O)N1CCc1sccc1C (configuration not stated) | inactive
Cc1ccc2nc(Nc3ccccc3)cc(C)c2c1 | inactive
CCc1ccc2c(c1)C1(NN=C(c3ccccc3)S1)C(=O)N2 (configuration not stated) | inactive
O=C(Nc1ccc(F)c(Cl)c1)C1CCN(S(=O)(=O)c2cccnc2)CC1 | inactive
CCCCCn1c(=O)[nH]c2cc(C(=O)NCCCN3CCCCC3C)ccc2c1=O (configuration not stated) | inactive
O=c1c2ccccc2nnn1CSc1nc2sc3c(c2c(=O)n1CC1CCCO1)CCC3 (configuration not stated) | inactive
Cc1ccc2c(C)c(C(=O)N3CCC(N4CCC(C(=O)NC5CC5)CC4)CC3)oc2c1 | inactive
COc1ccc(OCC(=O)OCCN(C)C)cc1 | inactive
Cc1cccc(C)c1NC(=O)c1ccc(CN2CCc3ccccc3C2)cc1 | inactive
O=S(=O)(Cc1cc(Cl)nc(-c2cccnc2)n1)c1ccccc1 | inactive
CNCC(O)c1ccc(O)c(O)c1 (configuration not stated) | inactive
COCCNc1nc(-n2nc(C)cc2C)nc2sc3c(c12)CCCC3 | inactive
